Measurements taken from PubChem BioAssay AID2384 (Southern Research Specialized Biocontainment Screening …, 2010).
About 1,100 (48%) of roughly 2,300 compounds were called active. The rule behind the calls is not given here. So high a share suggests a set chosen from earlier hits. Some of the results follow. Potency and affinity values are given separately.

assay: inhibitors in S. typhi counter-screen strain, dose response, counter-screen for PhoP regulon inhibitor project, fluorescence, 4 h (AID 2384); settings: S. typhi GFP reporter counter-screen; series mostly up to 150 µM; inhibition: at the top concentration

Row | Compound | inhibition
1 | COc1ccc(N(CCCN2C(=O)c3cccc4cccc(c34)C2=O)C(=O)c2cccnc2)cc1 | 7.69% (inactive)
2 | C/C(=N\NC(=O)COc1ccccc1[N+](=O)[O-])c1cccs1 | 4.14% (inactive)
3 | CCN(CC)c1cc(C)c2cc(NC(=O)c3ccccc3F)ccc2n1 | 16.7% (inactive)
4 | O=C(Cn1c(=O)oc2cc(S(=O)(=O)N3CCCC3)ccc21)N1CCN(c2ccccc2F)CC1 | -19.8% (inactive)
5 | CC1CCCN(C(=O)Cn2c(=O)oc3cc(S(=O)(=O)N4CCCCC4)ccc32)C1 (stereo not drawn) | -8.49% (inactive)
6 | CCn1cc(C(=O)O)c(=O)c2cc(F)c(N3CCN(C(=S)NC(=O)c4ccccc4F)CC3)cc21 | 7.79% (inactive)
7 | N=C1c2ccccc2CN1c1ncccn1 | 24.2% (inactive)
8 | COCCCNc1c2c(nc3nnnn13)CCCC2 | -14.2% (inactive)
9 | CCN(CC)S(=O)(=O)c1ccc(N2CCOCC2)c(C(=O)O)c1 | 10.2% (inactive)
10 | CCN(CC)CCOC(=O)c1cc(Cl)c(N)cc1OC | -7.05% (inactive)
11 | COc1ccc(C(CC(=O)O)NC(=O)C2CCCCC2)cc1 (stereo not drawn) | -13.5% (inactive)
12 | COc1ccc(CCNC(=O)Cn2c(=O)n(CC3CCCO3)c(=O)c3ccccc32)cc1OC (stereo not drawn) | 6.95% (inactive)
13 | COc1ccc(OC)c(-c2cc(C(=O)Nc3ccc(F)cc3F)no2)c1 | -17% (inactive)
14 | Cc1nc(N2CCOCC2)c2c(C)c(C(=O)Nc3ccccc3C(F)(F)F)sc2n1 | -9.31% (inactive)
15 | O=C(Cn1nc(Cl)nc1Cl)c1ccc([N+](=O)[O-])cc1 | 30.1% (inactive)
16 | CC1CC(C)CN(S(=O)(=O)c2ccc3c(c2)oc(=O)n3CC(=O)N(C)Cc2ccccc2)C1 (stereo not drawn) | -12.7% (inactive)
17 | Cc1cc(=O)n2nc(N3CCCC(C(=O)NC4CCCCC4C)C3)sc2n1 (stereo not drawn) | -27.6% (inactive)
18 | Cc1nnc(SCC(=O)Nc2cc(S(=O)(=O)N3CCCC3)ccc2Cl)s1 | 7.35% (inactive)
19 | CCOc1ccc(S(=O)(=O)N2CCC(C(=O)NCCN3CCOCC3)CC2)cc1C | -8.84% (inactive)
20 | CCCCCCCCn1ccc(=N)cc1 | 16.7% (inactive)
21 | CCN(CC)CCn1nc(C)nc1-c1ccccc1O | 26.3% (inactive)
22 | CCN1c2ccccc2NC2N=C(OC)C(c3ccccc3)C21 (stereo not drawn) | 10% (inactive)
23 | O=C(Nc1ccc(F)cc1)c1ccc2snnc2c1 | -0.59% (inactive)

Row | Compound | inhibition
24 | Clc1ccc(CN2CCN(/N=C/c3ccco3)CC2)cc1 | -9.25% (inactive)
25 | C=CCn1c(C)cc(C(=O)CSc2n[nH]c(N)n2)c1C | 17.4% (inactive)
26 | COc1ccc(NC(=O)N2CCc3ccccc32)cc1 | 6.46% (inactive)
27 | O=C(CCl)NC1CCCc2ccccc21 (stereo not drawn) | 17% (inactive)
28 | Cc1c(NC(=O)OCc2ccccc2)c(=O)n(-c2ccccc2)n1C | 6.31% (inactive)
29 | Cc1c(-n2cc(C(=O)c3ccccc3O)cc(C#N)c2=O)c(=O)n(-c2ccccc2)n1C | -26% (inactive)
30 | Cc1csc2ncc(C(=O)Nc3ccon3)c(=O)n12 | -27.3% (inactive)
31 | O=C(CCn1cccc1)Nc1ccc(OC(F)(F)F)cc1 | 6.96% (inactive)
32 | O=C(O)C1CCCCC1C(=O)NCCc1ccncc1 (stereo not drawn) | -33.6% (inactive)
33 | CCOC(=O)C(O)(NC(=O)c1cccnc1)C(F)(F)F (stereo not drawn) | -35.3% (inactive)
34 | N/C(=N\OC(=O)COc1ccc2ccccc2c1)c1ccccn1 | 23.6% (inactive)
35 | COc1ccc(N(C(=O)c2cccnc2)S(=O)(=O)c2ccc(F)cc2)cc1 | 9.91% (inactive)
36 | N/C(=N\OC(=O)C(c1ccccc1)c1ccccc1)c1ccncc1 | 5.38% (inactive)
37 | O=C(Nc1ccc(S(=O)(=O)N2CCCC2)cc1)c1cccnc1 | -28.6% (inactive)
38 | O=C(O)c1[nH]c2ccc(Br)cc2c1CCN1C(=O)c2cccc([N+](=O)[O-])c2C1=O | -4.29% (inactive)
39 | CCOC(=O)C(NC(C)=O)(OCc1ccc(F)cc1)C(F)(F)F (stereo not drawn) | -10.7% (inactive)
40 | COc1cccc(/C=N/NC(=O)CNC(=O)CCc2ccccc2)c1O | 33.1% (inactive)
41 | COc1ccc(C2CC(=O)N3CN(Cc4ccco4)CSC3=C2C#N)cc1 (stereo not drawn) | 26.7% (inactive)
42 | C=CCNC(=O)NC(=O)COC(=O)/C(C#N)=C/c1ccc(OC)cc1 | -18.2% (inactive)
43 | O=C(Nc1cccc(OCC(=O)N2CCOCC2)c1)c1cccc([N+](=O)[O-])c1 | 6.44% (inactive)
44 | N/C(=N\OC(=O)N1CCOCC1)c1ccccc1 | -11.4% (inactive)
45 | CC(C)(C)c1ccc(NC(=O)COc2ccc(-n3ccnc3)cc2)cc1 | 38.1% (inactive)
46 | CCC(C)(c1ccc(C(=O)OC)s1)c1ccc(C(=O)OC)s1 | -5.73% (inactive)

Row | Compound | inhibition
47 | CCOC(=O)C1CCN(Cc2nc(-c3ccc(OC)c(OC)c3)no2)CC1 | 1.43% (inactive)
48 | CC1=C([N+](=O)[O-])C(c2ccccc2)C2=C(N1)c1ccccc1C2=O (stereo not drawn) | 5.99% (inactive)
49 | CCSC1=NCN(CCCC(=O)O)CN1 | 18.6% (inactive)
50 | Cc1ccc(CNC(=O)CCC(=O)Nc2nnc(C)s2)cc1 | -21.4% (inactive)
51 | COc1ccc(CC(=O)Nc2ncc([N+](=O)[O-])s2)cc1OC | 20.6% (inactive)
52 | O=C(Nc1ccc(N2CCOCC2)cc1)c1ccc(S(=O)(=O)NCc2ccco2)cc1 | 3.82% (inactive)
53 | O=C(NCc1ccccn1)c1nc(Cn2ccc([N+](=O)[O-])n2)no1 | -7.25% (inactive)
54 | CC(C)NC(=O)Nc1ccc(Br)cc1Cl | 2.32% (inactive)
55 | CCC1Oc2ccc(C)cc2N(CC(=O)NCC2COc3ccccc3O2)C1=O (stereo not drawn) | -30.8% (inactive)
56 | CCCCOc1ccc(OCCNC(=O)c2ccco2)cc1 | 33% (inactive)
57 | CCOc1ccc(NC(=O)c2ccc(N)cc2)cc1 | 35% (inactive)
58 | CSCCC(NC(=O)c1ccc(Br)cc1)C(=O)O (stereo not drawn) | 8.59% (inactive)
59 | CCS(=O)(=O)N1CCN(C(=O)c2ccco2)CC1 | 4.55% (inactive)
60 | CCCN(CCC)CC(=O)Nc1cccc2c1OCO2 | 36.9% (inactive)
61 | Cc1nc2ccccn2c1/C(O)=C1\C(=O)C(=O)N(CCN2CCOCC2)C1c1cccnc1 (stereo not drawn) | -27.4% (inactive)
62 | COc1cccc(C(=O)N(CN2CCCC2=O)c2cc(C)on2)c1 | -17.4% (inactive)
63 | CCCCCCC(=O)N(O)C1CC(=O)N(Cc2ccccc2)C1=O (stereo not drawn) | -30.3% (inactive)
64 | COc1cc(C)nc(N2CCCC(C(=O)NCC(C)C)C2)n1 (stereo not drawn) | -1.6% (inactive)
65 | CCN1C(=O)NC(c2ccccc2)C1=O (stereo not drawn) | -13.8% (inactive)
66 | O=C(Cn1cnc2cc([N+](=O)[O-])ccc2c1=O)Nc1ccccc1Cl | -23.5% (inactive)
67 | O=C(Cn1cc(/C=C\[N+](=O)[O-])c2ccccc21)Nc1ccccc1 | -16.3% (inactive)
68 | O=[N+]([O-])c1ccc(CN2CCSCC2)cc1 | 0.59% (inactive)
69 | CCOc1ccc2ccccc2c1C(=O)N[C@@H]1C(=O)N2[C@@H]1SC(C)(C)[C@@H]2C(=O)O | -8.71% (inactive)

Row | Compound | inhibition
70 | O=C(CN(CCc1ccccc1)C(=O)CNS(=O)(=O)c1ccc(F)cc1)NCC1CCCO1 (stereo not drawn) | -12.6% (inactive)
71 | CCOc1cc(C2NC(=O)N(C)C(C)=C2[N+](=O)[O-])ccc1OC(C)=O (stereo not drawn) | 14.6% (inactive)
72 | COc1ccccc1/C=N/N1C(=O)c2cccc3cccc(c23)C1=O | 5.18% (inactive)
73 | O=C(c1ccccc1F)N1C(=O)c2cccc3cccc1c23 | -21.7% (inactive)
74 | COCc1[nH]nc2c1C(c1ccc(OC)cc1)C(C#N)=C(N)O2 (stereo not drawn) | 16.7% (inactive)
75 | Cn1c(C(O)c2ccccc2F)nc(Cl)c1Cl (stereo not drawn) | -1.03% (inactive)
76 | Cc1cc(Br)cc2cn[nH]c12 | -15.8% (inactive)
77 | CC(C)c1c(O)nc(SCC(=O)N2CCOCC2)[nH]c1=O | 5.37% (inactive)
78 | Cc1cc(C(=O)Cn2cncn2)c(C)n1CCc1ccc(F)cc1 | 8.14% (inactive)
79 | CC(C)(C)SCCNC(=O)c1ccccc1 | 25.1% (inactive)
80 | O=C1C2=C(Nc3ccccc3SC2c2ccco2)c2ccccc21 (stereo not drawn) | 19.7% (inactive)
81 | Brc1ccc2nc(-c3c[nH]c4ccccc34)cn2c1 | 37.6% (inactive)
82 | c1csc(-n2nc3ccccc3n2)c1 | -0.06% (inactive)
83 | CCNC(=S)Nc1cc(-c2ccc(Cl)cc2)[nH]n1 | 6.86% (inactive)
84 | O=S(=O)(Nc1ncccn1)c1ccc(NC(=S)Nc2ccccc2Cl)cc1 | -30.6% (inactive)
85 | Cc1ccc(CCNC(=O)c2cc(S(=O)(=O)N3CCCCC3)c[nH]2)cc1 | -18.9% (inactive)
86 | O=C(N/N=C/c1c(Cl)nc2ccccn2c1=O)c1cccnc1 | 18.8% (inactive)
87 | O=c1c2ccccc2nc(COc2ccccc2)n1/N=C/c1ccc(O)cc1O | 18% (inactive)
88 | COc1nnc(-c2ccc(N3CCOCC3)c(NC(=O)c3ccc(C)cc3)c2)c2ccccc12 | 18.7% (inactive)
89 | CC(C)(C)NC(=O)NC(=O)COC(=O)CCC1CCCC1 | 2.02% (inactive)
90 | COc1ccc(OC)c(CCNC(=O)CS(=O)(=O)Cc2nc(-c3ccccc3C)oc2C)c1 | -14.6% (inactive)
91 | COc1nccnc1NS(=O)(=O)c1ccc(N=Cc2c(C)[nH]n(-c3ccc(C)c(C)c3)c2=O)cc1 | -9.46% (inactive)
92 | COc1ccc(NC(=O)c2cc(Br)c(Br)s2)cn1 | 36.2% (inactive)

Row | Compound | inhibition
93 | COc1cc2[nH]c(=S)n(CC3CCCO3)c(=O)c2cc1OC (stereo not drawn) | -6.65% (inactive)
94 | Cc1cc([N+](=O)[O-])nn1CC(=O)Nc1cccc2nonc12 | 22.1% (inactive)
95 | CN1CCN(c2ccccc2NC(=O)c2cc3c(s2)-c2ccccc2OC3)CC1 | -9.06% (inactive)
96 | COc1ccc(C)cc1S(=O)(=O)N1CCCC(C(=O)NCC2CCCO2)C1 (stereo not drawn) | 4.17% (inactive)
97 | COc1ccc(NC(=O)COC(=O)c2ccc([N+](=O)[O-])o2)cc1Cl | 15.3% (inactive)
98 | C/C(Cn1nnc([N+](=O)[O-])n1)=N\NC(=O)c1ccccc1 | -28.4% (inactive)
99 | Cc1cc2oc(C(=O)NCc3ccncc3)c(C)c2cc1C | -11% (inactive)
100 | O=C(Nc1ccc(Cc2ccncc2)cc1)c1cccs1 | 24.9% (inactive)
101 | O=C(Nc1ccc(N2CCOCC2)c(Cl)c1)c1ccccc1F | 13.2% (inactive)
102 | Cc1onc(C(=O)/C=C/N(C)C)c1C(=O)Nc1nccs1 | 2.19% (inactive)
103 | Cc1cc(C)c2c(=O)[nH]c(SCC(=O)N3CCCCC3)nc2n1 | -2.83% (inactive)
104 | COc1ccc(C2C(C(=O)N3CCC4(CC3)OCCO4)CC(=O)N2c2ccc(OC)cc2)cc1 (stereo not drawn) | -5.55% (inactive)
105 | COc1ccc(-c2cc(C(=O)Nc3ccc(S(=O)(=O)Nc4onc(C)c4C)cc3)c3ccccc3n2)cc1OC | -16.4% (inactive)
106 | CCOc1ccc(N2C(=O)CN(O)C=C3N=c4ccccc4=C32)cc1 | -4.29% (inactive)
107 | CC(=O)c1ccc(NC(=O)CN2CCCCCC2)cc1 | 5.32% (inactive)
108 | COc1ccc(-c2nc3cc(NC(=O)Cc4ccc(OC)c(OC)c4)ccc3o2)cc1 | -5.04% (inactive)
109 | C[N+]1(CC2COC3(CCCCC3)O2)CCCCC1 (stereo not drawn) | 2.61% (inactive)
110 | CCn1nnnc1SCC(=O)c1cc(Cl)ccc1OC | 26.2% (inactive)
111 | COc1ccc(NC(=O)C2CCCN(C(=O)NC3CCCCC3)C2)cc1OC (stereo not drawn) | -7.47% (inactive)
112 | O=c1cc(-c2ccccc2)nc2nc(-c3ccco3)[nH]n12 | 35% (inactive)
113 | C#CCOCCOCCOCCNc1nc(N2CCN(C(=O)CCCCCCCCCCNC(=O)[C@H]([C@@H](C)CC)n3cc(CCCCCN)nn3)CC2)nc(N2CCN(C(=O)CCCCCCCCCCNC(=O)[C@@H]([C@H](C)O)n3cc(C)nn3)CC2)n1 | 10.8% (inactive)
